PubChem BioAssay AID1159580 (chemical genetic matrix, 2015)
Several values for one entry are separate records, joined by “and”; a condition that tells them apart may be missing. Equal values may be shown once. The whole screen tested about 5,500 compounds, of which about 2,000 (36%) were called active. Roughly 18% stayed inconclusive and do not appear here. No stated cut-off is given here; in the data, active means normalized growth mostly below about 0.91 (no sharp cut-off); inconclusive means no clear call, values can overlap the other calls; inactive means mostly above about 0.92. The list shows a part of the results.

Experiment: chemical genetic growth profiling, strain panel (AID 1159580);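 further: tested at 20 µM; growth read once vehicle control cultures reached saturation at 30 °C; 1 = growth at the plate median or of vehicle wells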
Details: growth OD
[1] = S. cerevisiae deletion strains, locus YDR150W, strain NUM1, stronger effect = lower value
[2] = S. cerevisiae deletion strains, locus YMR307W, strain GAS1, stronger effect = lower value
[3] = S. cerevisiae deletion strains, locus YPL241C, strain CIN2, stronger effect = lower value
[4] = S. cerevisiae deletion strains, locus YAL040C, strain CLN3, stronger effect = lower value
[5] = S. cerevisiae deletion strains, locus YCL061C, strain MRC1 (second series), stronger effect = lower value
[6] = S. cerevisiae deletion strains, locus YER002W, strain NOP16, stronger effect = lower value
[7] = S. cerevisiae deletion strains, locus YNL153C, strain GIM3, stronger effect = lower value
[8] = S. cerevisiae deletion strains, locus YNL175C, strain NOP13, stronger effect = lower value
[9] = S. cerevisiae deletion strains, locus YNL197C, strain WHI3, stronger effect = lower value
[10] = S. cerevisiae deletion strains, locus YNL224C, strain SQS1, stronger effect = lower value
[11] = S. cerevisiae deletion strains, locus YOR083W, strain WHI5 (second series), stronger effect = lower value

Measured: normalized growth

O=C(O)C(O)C(O)C(O)C(O)C(=O)O (stereo not drawn)
inactive: S. cerevisiae deletion strains, locus YBR021W, strain FUR4, stronger effect = lower value 0.99 | S. cerevisiae deletion strains, locus YBR229C, strain ROT2, stronger effect = lower value 0.998 | S. cerevisiae deletion strains, locus YCL029C, strain bik1, stronger effect = lower value 0.982 | S. cerevisiae deletion strains, locus YDL035C, strain GPR1, stronger effect = lower value 1.04 | S. cerevisiae deletion strains, locus YDL074C, strain BRE1, stronger effect = lower value 1.04 | S. cerevisiae deletion strains, locus YDL101C, strain DUN1, stronger effect = lower value 0.988 | S. cerevisiae deletion strains, locus YDL185W, strain tfp1, stronger effect = lower value 1 | S. cerevisiae deletion strains, locus YDL192W, strain arf1, stronger effect = lower value 0.993 | S. cerevisiae deletion strains, locus YDR101C, strain arx1, stronger effect = lower value 0.983 | [1] 1.02 | S. cerevisiae deletion strains, locus YDR162C, strain NBP2, stronger effect = lower value 1.01 | S. cerevisiae deletion strains, locus YDR318W, strain mcm21, stronger effect = lower value 1 | S. cerevisiae deletion strains, locus YDR388W, stronger effect = lower value 0.993 | S. cerevisiae deletion strains, locus YDR502C, strain sam2, stronger effect = lower value 0.991 | S. cerevisiae deletion strains, locus YEL061C, strain CIN8, stronger effect = lower value 1.06 | S. cerevisiae deletion strains, locus YER110C, stronger effect = lower value 0.982 | S. cerevisiae deletion strains, locus YER155C, strain BEM2, stronger effect = lower value 0.994 | S. cerevisiae deletion strains, locus YER167W, strain BCK2, stronger effect = lower value 1 | S. cerevisiae deletion strains, locus YGL078C, strain dbp3, stronger effect = lower value 0.994 | S. cerevisiae deletion strains, locus YGL086W, strain mad1, stronger effect = lower value 0.966 | S. cerevisiae deletion strains, locus YGL248W, strain PDE1, stronger effect = lower value 0.997 | S. cerevisiae deletion strains, locus YGR078C, strain PAC10, stronger effect = lower value 0.997 | S. cerevisiae deletion strains, locus YGR135W, strain pre9, stronger effect = lower value 0.991 | S. cerevisiae deletion strains, locus YGR229C, strain SMI1, stronger effect = lower value 1.03 | S. cerevisiae deletion strains, locus YGR252W, strain gcn5, stronger effect = lower value 1.04 | S. cerevisiae deletion strains, locus YHR030C, strain SLT2, stronger effect = lower value 1 and 0.993 | S. cerevisiae deletion strains, locus YHR079C, strain IRE1 (second series), stronger effect = lower value 0.99 | S. cerevisiae deletion strains, locus YHR079C, strain IRE1, stronger effect = lower value 1 | S. cerevisiae deletion strains, locus YHR094C, strain hxt1, stronger effect = lower value 0.989 | S. cerevisiae deletion strains, locus YHR129C, strain ARP1, stronger effect = lower value 1.01 | S. cerevisiae deletion strains, locus YHR200W, strain rpn10, stronger effect = lower value 0.983 | S. cerevisiae deletion strains, locus YIL066C, strain RNR3, stronger effect = lower value 0.985 | S. cerevisiae deletion strains, locus YIL073C, strain SPO22, stronger effect = lower value 1.01 | S. cerevisiae deletion strains, locus YIL125W, strain kgd1, stronger effect = lower value 0.984 | S. cerevisiae deletion strains, locus YIR030C, strain dcg1, stronger effect = lower value 0.986 | S. cerevisiae deletion strains, locus YJL095W, strain BCK1, stronger effect = lower value 1.02 and 0.995 | S. cerevisiae deletion strains, locus YJL134W, strain LCB3, stronger effect = lower value 1 | S. cerevisiae deletion strains, locus YJL168C, strain set2, stronger effect = lower value 0.988 | S. cerevisiae deletion strains, locus YJL187C, strain SWE1 (second series), stronger effect = lower value 0.996 | S. cerevisiae deletion strains, locus YJR043C, strain POL32, stronger effect = lower value 1.01 | S. cerevisiae deletion strains, locus YJR066W, strain TOR1, stronger effect = lower value 0.942 | S. cerevisiae deletion strains, locus YKL009W, strain mrt4, stronger effect = lower value 0.966 | S. cerevisiae deletion strains, locus YKL068W, stronger effect = lower value 0.998 | S. cerevisiae deletion strains, locus YKL085W, strain MDH1 (second series), stronger effect = lower value 0.983 | S. cerevisiae deletion strains, locus YKL085W, strain MDH1, stronger effect = lower value 0.983 | S. cerevisiae deletion strains, locus YKL190W, strain CNB1, stronger effect = lower value 1.03 | S. cerevisiae deletion strains, locus YKR001C, strain vps1, stronger effect = lower value 0.985 | S. cerevisiae deletion strains, locus YLR039C, strain RIC1, stronger effect = lower value 1.07 | S. cerevisiae deletion strains, locus YLR058C, strain SHM2, stronger effect = lower value 1 | S. cerevisiae deletion strains, locus YLR102C, strain apc9, stronger effect = lower value 0.99 | S. cerevisiae deletion strains, locus YLR113W, strain HOG1, stronger effect = lower value 0.995 | S. cerevisiae deletion strains, locus YLR262C, strain YPT6, stronger effect = lower value 1.14 | S. cerevisiae deletion strains, locus YLR268W, strain sec22, stronger effect = lower value 0.972 | S. cerevisiae deletion strains, locus YLR330W, strain CHS5, stronger effect = lower value 0.992 | S. cerevisiae deletion strains, locus YLR342W, strain FKS1 (second series), stronger effect = lower value 1 | S. cerevisiae deletion strains, locus YLR371W, strain rom2, stronger effect = lower value 0.977 | S. cerevisiae deletion strains, locus YLR418C, strain cdc73, stronger effect = lower value 0.993 | S. cerevisiae deletion strains, locus YML016C, strain PPZ1, stronger effect = lower value 0.982 | S. cerevisiae deletion strains, locus YML032C, strain rad52, stronger effect = lower value 1.02 | S. cerevisiae deletion strains, locus YML124C, strain tub3, stronger effect = lower value 0.985 | S. cerevisiae deletion strains, locus YMR078C, strain ctf18, stronger effect = lower value 0.983 | S. cerevisiae deletion strains, locus YMR223W, strain ubp8, stronger effect = lower value 1.01 | S. cerevisiae deletion strains, locus YMR263W, strain SAP30, stronger effect = lower value 1 | [2] 1.1 | S. cerevisiae deletion strains, locus YNL067W, strain RPL9B, stronger effect = lower value 1 | S. cerevisiae deletion strains, locus YNL183C, strain NPR1, stronger effect = lower value 0.909 | S. cerevisiae deletion strains, locus YNL233W, strain BNI4, stronger effect = lower value 1 | S. cerevisiae deletion strains, locus YNL250W, strain rad50, stronger effect = lower value 0.972 | S. cerevisiae deletion strains, locus YNL271C, strain bni1, stronger effect = lower value 0.984 | S. cerevisiae deletion strains, locus YNL298W, strain CLA4, stronger effect = lower value 0.992 | S. cerevisiae deletion strains, locus YNL307C, strain MCK1, stronger effect = lower value 0.979 | S. cerevisiae deletion strains, locus YNL322C, strain KRE1, stronger effect = lower value 1 | S. cerevisiae deletion strains, locus YNR052C, strain pop2, stronger effect = lower value 1 | S. cerevisiae deletion strains, locus YOL006C, strain TOP1, stronger effect = lower value 0.989 | S. cerevisiae deletion strains, locus YOL012C, strain htz1 0.785 | S. cerevisiae deletion strains, locus YOL147C, strain pex11, stronger effect = lower value 0.991 | S. cerevisiae deletion strains, locus YOR061W, strain CKA2, stronger effect = lower value 0.997 | S. cerevisiae deletion strains, locus YOR069W, strain VPS5, stronger effect = lower value 1 | S. cerevisiae deletion strains, locus YOR136W, strain idh2, stronger effect = lower value 0.983 | S. cerevisiae deletion strains, locus YOR144C, strain elg1, stronger effect = lower value 0.982 | S. cerevisiae deletion strains, locus YOR184W, strain ser1, stronger effect = lower value 0.993 | S. cerevisiae deletion strains, locus YOR231W, strain MKK1, stronger effect = lower value 1.01 | S. cerevisiae deletion strains, locus YOR316C, strain cot1, stronger effect = lower value 0.983 | [3] 1.05 | S. cerevisiae deletion strains, locus YPL256C, strain CLN2, stronger effect = lower value 0.978 | S. cerevisiae deletion strains, locus YPR119W, strain clb2, stronger effect = lower value 0.986 | S. cerevisiae deletion strains, locus YPR141C, strain kar3, stronger effect = lower value 0.986 | S. cerevisiae deletion strains, locus YPR163C, strain tif3, stronger effect = lower value 0.982 | S. cerevisiae deletion strains, locus YPR167C, strain met16, stronger effect = lower value 0.988 | S. cerevisiae deletion strains, strain wtn01, stronger effect = lower value 0.971 | S. cerevisiae strains, strain wild type, stronger effect = lower value 1.03

NC(CP(=O)(O)O)C(=O)O (stereo not drawn)
inactive: [4] 1.09 | [5] 0.998 | [6] 1.03 | [7] 1.04 | [8] 1.01 | [9] 1.01 | [10] 1.01 | [11] 1.01 | S. cerevisiae deletion strains, locus YPL055C, strain LGE1, stronger effect = lower value 1.02

N[C@H](C(=O)O)[C@H](O)C(=O)O
inactive: S. cerevisiae deletion strains, locus YAL013W, strain DEP1, stronger effect = lower value 0.972 | [4] 0.965 | [5] 0.994 | [1] 1 | S. cerevisiae deletion strains, locus YDR363W, strain ESC2, stronger effect = lower value 0.987 | [6] 1 | [2] 0.992 | [7] 0.989 | [8] 1.01 | [9] 0.996 | [10] 0.983 | [11] 1.06 | [3] 0.992
